Results taken from PubChem BioAssay (NCATS).

Target: Lysosomal acid glucosylceramidase (Homo sapiens) (UniProt P04062)
Assay: Glucocerebrosidase-p2 (AID 348)
Details: purified GBA, blue fluorogenic substrate, 40 min; in the data active = potency below about 10 µM; inactive = the rest
Procedure, shortened: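 Compounds titrated from 0.6 nM upwards against 0.2 nM enzyme in pH 5.9 citric acid/KH2PO4, taurocholate, tween-20; blue fluorogenic substrate 80 uM, 40 min room temperature, stopped and read Ex 365/Em 440 for AC50.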
Potency is the fitted concentration of half-maximal effect.

Lysosomal acid glucosylceramidase (Homo sapiens), sequence (P04062 whole entry, looked up): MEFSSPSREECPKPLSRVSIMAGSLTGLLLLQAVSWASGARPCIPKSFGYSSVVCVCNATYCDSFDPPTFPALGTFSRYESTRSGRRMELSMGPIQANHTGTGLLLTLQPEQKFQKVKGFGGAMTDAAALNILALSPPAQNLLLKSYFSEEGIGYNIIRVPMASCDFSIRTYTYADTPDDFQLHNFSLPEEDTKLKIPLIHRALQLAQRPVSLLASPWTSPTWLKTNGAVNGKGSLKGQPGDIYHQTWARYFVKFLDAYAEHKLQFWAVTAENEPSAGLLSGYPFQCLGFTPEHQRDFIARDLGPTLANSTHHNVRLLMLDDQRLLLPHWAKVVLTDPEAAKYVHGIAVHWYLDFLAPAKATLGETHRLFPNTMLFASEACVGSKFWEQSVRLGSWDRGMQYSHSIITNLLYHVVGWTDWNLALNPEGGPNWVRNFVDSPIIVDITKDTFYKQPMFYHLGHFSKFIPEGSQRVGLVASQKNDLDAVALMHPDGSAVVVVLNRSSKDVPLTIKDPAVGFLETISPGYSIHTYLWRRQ

Potency, inactive:
C/C(=N/Nc1ccc2ccccc2n1)c1ccccc1O > 11.4 µM
O[C@@H](C1=C/C(=C\c2ccncc2)c2ccccc21)c1ccncc1 > 11.4 µM
Nc1cccc(OCc2nc(N)nc(N)c2-c2ccc(Cl)cc2)c1 > 11.4 µM
CN(C)c1ccc(/C=N\NC(=O)c2cnc3ccccc3c2)cc1 > 11.4 µM
Cc1ccc(S(=O)(=O)Nc2cc(=O)[nH]c3c2CCC3)cc1 > 11.4 µM
Cc1ccc2c(c1)N[C@H](c1ccc(C(=O)O)cc1)c1cccn1-2 > 11.4 µM
COc1cc(Cl)c(CC(=O)c2c[nH]c3ccccc23)cc1OC > 11.4 µM
Cn1c(=O)c2[nH]c(SCc3ccccn3)nc2n(C)c1=S > 11.4 µM
Nc1nc(SCc2ccccc2[N+](=O)[O-])c2[nH]cnc2n1 > 11.4 µM
COCCn1c(=O)c(-c2ccccc2)nc2cnc(Oc3ccccc3)nc21 > 11.4 µM
Cn1ncc2c(NCCc3ccccc3)nc(Cl)nc21 > 11.4 µM
COc1ccc(Oc2ncc3nc(C)c(=O)n(-c4ccc(OC)cc4)c3n2)cc1 > 11.4 µM
CN[C@@H](c1ccncc1)[C@@H](NC)c1ccncc1 > 11.4 µM
CCCCSCc1nc2nc(Cl)c(Cl)nc2[nH]1 > 11.4 µM
CC(C)N1CCN(c2ccncc2S(=O)(=O)N2CCCCC2)CC1 > 11.4 µM
Nc1nc(SCCc2ccccc2)c2[nH]cnc2n1 > 11.4 µM
CN(C)C[C@H]1CCC[C@@H](CN(C)C)C1=O > 11.4 µM
O=C1C2=C(Nc3cc([N+](=O)[O-])ccc3N2)O[C@@H]1c1c[nH]c2ccc(COc3ccccc3)cc12 > 11.4 µM
O=S(=O)(c1cnccc1N1CCN(CCO)CC1)N1CCCC1 > 11.4 µM
C[C@](O)(c1ccccc1)c1nccc2ccccc12 > 11.4 µM
O=c1oc2cc(N=Cc3ccc4c(c3)OCO4)ccc2c2ccccc12 > 11.4 µM
C=C[C@]1(C)C[C@H](OC(=O)CO)[C@]2(C)C3C(=O)CC[C@]3(CC[C@H]2C)[C@H](C)[C@H]1O (some centres not stated) > 11.4 µM
O=C(O)c1ccc(SSc2ccc(C(=O)O)cn2)nc1 > 11.4 µM
O=C(CSc1nc2ccc([N+](=O)[O-])cc2s1)c1ccc2ccccc2c1 > 11.4 µM
COc1ccc2c(Cl)cc(NC(=S)Nc3ccccc3)nc2c1 10.6 µM
Nc1[nH]c(=S)[nH]c(=O)c1N=Nc1c(Br)cc(S(N)(=O)=O)cc1Br > 11.4 µM
Cn1c(=O)c2[nH]c(CCCCc3nc4c([nH]3)c(=O)n(C)c(=S)n4C)nc2n(C)c1=S > 11.4 µM
